A selection: hits, their analogues and other compounds. The true share with any hit is near 3.2%.
HEK293 cAMP ctrl: parental HEK293 cAMP activation (counter-screen); 2.5% of 73,000 active; AID 938; parental HEK293 CNG cAMP sensor, membrane potential fluorescence; Potency, µM (top dose mostly 57.1 µM), usual class: activators; also: nearly all actives have a fitted effect of over 55% in size
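Parental HEK 293 cells stably expressing a modified CNG channel (no TSHR) report cAMP rise as membrane depolarization. Membrane potential dye with 100 uM RO 20-1724 was loaded for 60 min at room temperature, then compound added for 30 min; fluorescence read at 590 nm.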
Pol III holo inh: inhibitors of bacterial DNA polymerase III holoenzyme. Potency, µM (doses to about 57.1 µM). reconstituted DNA polymerase III holoenzyme replication, biochemical. 0.25% of 71,000 active
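Reconstituted *E. coli* holoenzyme (0.35 nM Pol III, 1 nM beta, 154 nM SSB, 2 nM primase) was preincubated with compound for 15 min at RT. Synthesis on 1.4 nM ssM13Gori ran 35 min, then was stopped with PicoGreen/EDTA and read as dsDNA fluorescence.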
BRCT inh green: blocks human BRCA1 BRCT binding to phosphopeptide, green readout; Potency, µM (top dose mostly 76.9 µM), most hits filed as inhibitors; P38398; BRCA1 BRCT-phosphopeptide binding, green fluorescence polarization; 0.05% of 75,000 active
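Fluorescence polarization: His-tagged BRCT (~35 kDa BRCA1 C-terminus, 250 nM) bound to 100 nM fluorescein-labeled phosphorylated 10-aa BACH1 peptide, pH 7.3 phosphate buffer with DTT and Tween 20. Compounds incubated 12 min at room temperature; inhibition read as lowered polarization.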
BRCT PPI red: inhibitors of human BRCA1 BRCT-phosphoprotein interaction (red fluorophore). Potency, µM (titrated, usually from 76.9 µM), most hits filed as inhibitors. P38398. 0.03% of 75,000 active. AID 892. BRCT-phosphopeptide binding, red fluorescence polarization
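Fluorescence polarization: 100 nM His-tagged BRCA1 BRCT with 100 nM TAMRA-labelled phospho-BACH1 decapeptide, phosphate buffer pH 7.3 with 150 mM NaCl, DTT, 0.01% Tween 20; 12 min RT. Binding inhibition seen as FP decrease.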
TsaE inh: inhibitors of E. coli YjeE (TsaE); purified YjeE enzyme, qHTS inhibition assay; Potency, µM; 0.05% of 71,000 active
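Purified YjeE (10 uM) with BODIPY Texas Red-labeled ADP probe (2 uM); compounds pin-transferred, 15 min at room temperature. Binding inhibition read as decreased fluorescence polarization; ADP titration as control.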
TSHR ag: TSH receptor (human) agonism; P16473; HEK293-CNG-TSHR cells (CNG channel as cAMP sensor), membrane potential dye, cAMP; Potency, µM (highest dose often 57.1 µM), most hits filed as activators; 0.48% of 73,000 active; active = well fitted activation curve with a large enough effect in the main read-out, with a control signal flat, not every such curve was filed as active; inconclusive = small, poorly fitted or top-dose-only effect, or a change in a side signal; inactive = no such curve, though single readings can be large or run the other way; reference of the percent scale not stated here;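 also: the control signal comes from parental cells without the receptor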
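HEK 293 cells stably expressing TSHR and a cAMP-gated CNG channel; parental CNG-only cells as counterscreen. Cells preloaded 60 min with membrane potential dye plus 100 uM RO 20-1724, then compound 30 min; fluorescence read at 590 nm.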
HEK293 cAMP cnt: raises cAMP in parental HEK293 cells lacking TSH receptor. shares compounds with TSHR ag. parental HEK293 CNG biosensor, cAMP membrane potential fluorescence. activity change, negative = inhibition, % at 32.9 µM. 150 tested, under 10 active. AID 953
A number is an active result; i = inactive; ? = inconclusive; nt = no result shown; [ ] = another dose, or the depositor's remark. Unless noted, calls follow the shape of the dose curve; as a rule, active = well fitted curve in the direction sought with a large enough effect; inconclusive = small, poorly fitted or top-dose-only effect, or another doubt; inactive = no such curve, though single readings can be large; an effect the other way counts as inactive or inconclusive.

SMILES	HEK293 cAMP ctrl	Pol III holo inh	BRCT inh green	BRCT PPI red	TsaE inh	TSHR ag	HEK293 cAMP cnt
C=CCOC(=O)C1=C(C)OC(N)=C(C#N)C1c1c(C)nn(-c2ccccc2)c1Cl (configuration not stated)	i	i	i	i	i	nt	nt
Cc1ccc(C)c(N(C(=O)Cn2nnc(-c3cccs3)n2)C(C(=O)NC2CC2)c2ccc(C)o2)c1 (configuration not stated)	i	i	i	i	i	7.94µM	?
Cc1c(S(=O)(=O)N2CCc3ccccc3C2)c(=O)n(C)c(=O)n1C	i	i	i	i	i	i	nt
COc1cccc(C(c2nnnn2Cc2ccccc2)N2CCN(C(=O)c3ccco3)CC2)c1OC (configuration not stated)	i	i	i	i	i	25.1µM	i
CC1CCN(S(=O)(=O)c2cccc(C(=O)Nc3ccccn3)c2)CC1	i	i	i	i	i	25.1µM	i
CCOc1ccc(N(CC(=O)Nc2ccc(C)cc2)S(=O)(=O)c2c(C)noc2C)cc1	i	i	i	i	i	i	i
CN(C(=O)c1ccccc1)c1nc2ccccc2s1	i	i	i	i	i	i	nt
O=C(c1cccn2c(=O)c3ccccc3nc12)N1CCN(c2ccccn2)CC1	i	i	i	i	i	i	nt
CCC(C)(C)n1nnnc1CN1CCC(c2nc3ccc(C)cc3[nH]2)CC1	i	i	i	i	i	i	nt
CC1(C)c2ccccc2N2CC(=O)NC21/C=C/c1ccco1 (configuration not stated)	i	i	i	i	i	2.51µM	i
O=C(CCC1N=C2c3ccccc3N=C(SCc3ccc(F)cc3)N2C1=O)NCc1ccco1 (configuration not stated)	?	i	i	i	i	?	nt
CCOC(=O)C1=C(c2ccccc2)NC(=O)NC1c1ccc(OCC#N)c(OC)c1 (configuration not stated)	i	i	i	i	i	i	nt
CCCC(=O)C1=C(SCC)CC(C)(C)C(C(=O)OC)C1=O (configuration not stated)	?	i	i	i	i	?	i
Cc1nnc(SCC(=O)Nc2nccs2)s1	i	i	i	i	i	i	nt
c1ccc(-c2csc(-c3nc4ccccc4[nH]3)n2)cc1	nt	nt	?	i	nt	nt	nt
c1ccc2c(c1)NC1(CCCCC1)n1c-2nc2ccccc21	i	i	i	i	i	nt	nt
Nc1ccc2c(c1)COc1ccccc1O2	i	i	i	i	i	i	i
NC(=O)c1nsc(C(=O)N(CC(=O)NCc2ccc3c(c2)OCO3)C2CCCC2)c1N	i	i	i	i	i	12.6µM	i
Cc1ccccc1OCc1nc(-c2ccccc2)no1	?	i	i	i	i	?	nt
O=C(Nc1ccc(N2CCOCC2)cc1)C1CC1	i	i	i	i	i	i	i
Cc1cc(N2CCN(C(c3ccccc3)c3ccccc3)CC2)n2ncnc2n1	?	i	i	i	i	?	nt
COc1cccc(-c2cc(C(=O)Nc3ccccc3SC)no2)c1	i	i	i	i	i	i[11.4 µM]	nt
O=c1c2ccccc2ncn1-c1ccc2c(c1)OCCO2	i	nt	i	i	nt	i	i
CCOC(=O)c1[nH]c2ccc(F)cc2c1NC(=O)CN1CCN(C/C=C/c2ccccc2)CC1	i	i	i	i	i	?	nt
CC(c1ccco1)N(C(=O)c1ccc(Cl)s1)c1ccccn1 (configuration not stated)	?	i	i	i	i	?	i
SMILES	HEK293 cAMP ctrl	Pol III holo inh	BRCT inh green	BRCT PPI red	TsaE inh	TSHR ag	HEK293 cAMP cnt
CC1(C)c2ccccc2N2CCC(=O)NC21/C=C/c1ccco1 (configuration not stated)	i	i	i	i	i	3.16µM	i
COc1ccc(N(C)S(=O)(=O)c2cccc(C(=O)NC3=NCCS3)c2)cc1	i	i	i	i	i	25.1µM	i
COc1ccc(-c2ccc(-c3noc(C)n3)c(OC)n2)cc1	i	i	i	i	i	3.16µM	i
CC(C)OC(=O)CSc1nnc(-c2cnccn2)n1Cc1ccco1	i	i	i	i	i	i	nt
CC(C)CC(=O)Nc1cccc(-c2cn3ccsc3n2)c1	i	i	i	i	i	15.8µM	i
O=C(Nc1ccc(N2CCOCC2)c(Cl)c1)c1ccco1	i	i	i	i	i	i	nt
Clc1ccc(-c2nc3nc4ccccc4nc3n2Cc2ccco2)cc1	?	i	i	i	i	?	nt
COCCNC(=O)C(c1ccc(C)o1)N(C(=O)c1snc(C(N)=O)c1N)c1ccc(C)cc1 (configuration not stated)	i	i	i	i	i	31.6µM	i
CCOc1ccc(N(CC(=O)NC(C)(C)C)S(=O)(=O)c2c(C)noc2C)cc1	i	i	i	i	i	i	i
Cc1nc2ccc(NC(=O)c3ccc(S(=O)(=O)N4CCOCC4)cc3)cc2s1	i	i	i	i	i	i	?
Cc1ccc(SC/C(O)=C(\C#N)c2nc3ccccc3s2)cc1	?	i	i	i	i	?	nt
CCC(C)(C)n1nnnc1CN(Cc1ccco1)Cc1cc2cc3c(cc2[nH]c1=O)OCO3	i	i	i	i	i	25.1µM	i
O=C(CSc1nnc(Cc2ccccc2)o1)NCCc1ccccc1	i	i	i	i	i	i	nt
CC1(c2ccccn2)Nc2ccccc2-c2nc3ccccc3n21 (configuration not stated)	i	i	i	i	i	15.8µM	i
COc1ccc(Cl)cc1-c1nc(-c2ccncc2)no1	i	i	i	i	i	i	nt
Cc1ccccc1NC(=O)N1C2CCCC1CC(NC(=O)C1CC1)C2 (configuration not stated)	i	i	i	i	i	i	i
COC(=O)[C@@]1(Cc2ccc(OC)cc2)[C@H]2c3cc(C(=O)N(C)C)n(CCO)c3C[C@H]2CN1C(=O)c1ccccc1	i	i	i	i	i	i	nt
CCOc1ccc(N(CC(=O)NCc2cccs2)S(=O)(=O)c2c(C)noc2C)cc1	i	i	i	i	i	31.6µM	i
N#Cc1cn(Cc2ccccc2)c2ccccc12	?	i	i	i	i	?	nt
O=S1(=O)N=C(Oc2ccccc2)c2ccccc21	i	i	i	i	i	i	i
Cc1ccccc1-n1nc(C)c2cc(C(=O)N3CCN(S(=O)(=O)c4ccc(F)cc4)CC3)sc21	i	i	i	i	i	15.8µM	i
CCN(c1ccccc1)S(=O)(=O)c1ccc(Oc2ccc(-n3ccnc3)cc2)nc1	i	i	i	i	i	25.1µM	i
Cc1ccc(-n2nc(-c3ccc(N)cc3)cc2N)cc1	i	i	i	i	i	i	i
